Test results published in PubChem BioAssay (NCATS).
Inconclusive results are not listed. The source made the active and inactive calls. Unless noted, calls follow the shape of the dose curve; as a rule, active = well fitted curve in the direction sought with a large enough effect; inconclusive = small, poorly fitted or top-dose-only effect, or another doubt; inactive = no such curve, though single readings can be large; an effect the other way counts as inactive or inconclusive.

Experiments:
[1] = qHTS for differential inhibitors of proliferation of Plasmodium falciparum line 3D7 (AID 1876);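 also: parasite growth measured after three days of culture; 0% = vehicle wells and -100% = reference inhibitor wells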
[2] = qHTS for differential inhibitors of proliferation of Plasmodium falciparum line D10 (AID 1877);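 also: parasites grown with compound for 72 h before DNA staining; plate controls were vehicle wells for no effect and reference inhibitor wells for full effect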
[3] = qHTS for differential inhibitors of proliferation of Plasmodium falciparum line Dd2 (AID 1882); details: Potency: Plasmodium falciparum Dd2 proliferation inhibition;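 also: series mostly up to about 29 µM; plate controls were DMSO vehicle for no effect and 0.29 µM artemisinin for full effect; nearly all actives have a fitted effect of over 65% in size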
How it was run: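 SYBR Green DNA fluorescence (ex 485, em 535 nm) after overnight lysis quantifies parasite growth; compound exposure lasted 72 h at 37 C on infected red cells at 2.5% hematocrit, 0.3% parasitemia (final). Artemisinin 0.29 uM and vehicle wells define normalization.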

[4] = qHTS for differential inhibitors of proliferation of Plasmodium falciparum line W2 (AID 1883); details: Potency: Plasmodium falciparum W2 proliferation inhibition;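 also: parasites grown with compound for 72 h before lysis and staining; 0% = vehicle wells and -100% = control inhibitor wells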
[5] = qHTS for differential inhibitors of proliferation of Plasmodium falciparum line HB3 (AID 1886); details: Potency: Plasmodium falciparum HB3 proliferation inhibition;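 also: parasites grown with compound for 72 h before SYBR Green readout; plate controls were vehicle for no effect and reference inhibitor for full effect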
[6] = qHTS Assay for Modulators of Human Peripheral Myelin Protein 22 (PMP22) Expression/Activity (AID 1967; active = well fitted curve in the direction sought with a large enough effect in the signal ratio; the % refers to the signal ratio;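 also: 0% = untreated cells and 100% end not stated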)
How it was run: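 MSC80 mouse Schwann cells stably carrying Pmp22 promoter–green click beetle luciferase plus EF-alpha–red luciferase control were dosed for 24h at 37 °C. Dual-colour luminescence was filter-overlap corrected; %Activity came from green/red ratio versus untreated cells.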

[7] = molecular target: Ferritin light chain (Equus caballus) (UniProt P02791); test: qHTS Validation Assay for Identification of Novel General Anesthetics (AID 2323); also: series mostly up to about 77 µM; % is scaled to controls: 0 for no effect and ±100 for the full control effect
How it was run: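 Competitive displacement of profluorescent 1-aminoanthracene (1-AMA, 50% saturated solution in PBS) from 10 uM horse-spleen apoferritin. Compounds incubated 10 min at room temperature; fluorescence read at 380 nm excitation/535 nm emission, normalized to free 1-AMA and complex, fitted with four-parameter Hill equation.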

[8] = molecular target: ATP-dependent DNA helicase Q1 (Homo sapiens) (UniProt P46063); test: qHTS Validation Assay for Inhibitors of RecQ-Like Dna Helicase 1 (RECQ1) (AID 2353);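 also: plate controls were DMSO vehicle for no effect and enzyme-free control for full effect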
How it was run: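 RECQ1T1 50 nM; forked duplex (20 bp + 30-nt ss tails) 200 nM, ATP 2 mM final; pH 8.0, 2 mM MgCl2, 2.5 ug/ml poly(dI-dC); 15 min compound preincubation; discontinuous kinetic read over 2 h at RT.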

[9] = molecular target: RecQ-like DNA helicase BLM (Homo sapiens) (UniProt P54132); test: qHTS Validation Assay for Inhibitors of Bloom's syndrome helicase (BLM) (AID 2364);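 also: plate controls were DMSO vehicle for no effect and enzyme-free control for full effect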
How it was run: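 BLM 50 nM in 25 mM Tris-HCl pH 8.0, 5 mM NaCl, 2 mM MgCl2, 1 mM DTT, 0.01% Tween-20, 2.5 ug/ml poly(dI-dC); 15 min cpd preinc, RT. Start: 200 nM forked DNA + 2 mM ATP (final). TAMRA read, 2 reads 2 h apart.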

[10] = Validation screen for inhibitors of Lassa infection (AID 463096; calls by dose curve; also: % is scaled to controls: 0 for no effect and ±100 for the full control effect)
[11] = Validation screen for small molecules that induce DNA re-replication in MCF 10A normal breast cells (AID 463097); also: 0% is about no effect; nearly all actives have a fitted effect of over 60% in size
How it was run: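 Readout: Hoechst nuclear fluorescence intensity, 405 ex / 500-530 em, by scanning plate imager; re-replication scored as increase in nuclei with elevated DNA content. Cells exposed to compound 48 hr, 37 C, 5% CO2 beforehand.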

[12] = Quantitative high throughput screen for delayed death inhibitors of the malarial parasite plastid, 96 hour incubation (AID 488745);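 also: luciferase-expressing P. falciparum in erythrocytes at 2% hematocrit and 0.1% parasitemia; series mostly up to about 29 µM; % is scaled to controls: 0 for no effect and ±100 for the full control effect; nearly all actives have a fitted effect of over 70% in size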
How it was run: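 Readout is firefly luciferase luminescence from an integrated reporter in P. falciparum; lower signal marks inhibited growth. Cultures at 2% hematocrit and 0.1% parasitemia were treated with compound across two generations (96 h, 37 C, 5% CO2).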

[13] = Quantitative high throughput screen for delayed death inhibitors of the malarial parasite plastid, 48 hour incubation (AID 488752); also: % is scaled to controls: 0 for no effect and ±100 for the full control effect; nearly all actives have a fitted effect of over 65% in size
How it was run: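 First, compound was pinned into RPMI 1640 medium containing 0.5% Albumax. Next, reporter-parasite-infected erythrocytes were added to 2% hematocrit and 0.1% parasitemia. After 48 h at 37 C under 5% CO2, luciferase detection reagent was added and luminescence read.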

[14] = molecular target: M-phase phosphoprotein 8 (Homo sapiens) (UniProt Q99549); test: qHTS Validation Assay for Inhibitors for MPP8 Chromodomain Interactions with Methylated Histone Tails (AID 488949);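 also: AlphaScreen signal from MPP8 chromodomain bound to biotinylated H3K9me3 peptide; top concentration of the series differs between compounds; % is scaled to controls: 0 for no effect and ±100 for the full control effect; nearly all actives have a fitted effect of over 55% in size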
How it was run: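 MPP8 (50 nM) was preincubated with biotinylated H3(1-18)K9me3 peptide (50 nM) in PBS pH 7.4, 0.01% Tween-20 for 30 min at room temperature, then with compounds for 30 min; binding was detected by AlphaScreen.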

[15] = molecular target: Transient receptor potential cation channel subfamily V member 1 (Homo sapiens) (UniProt Q8NER1); test: HTS Assay for Compounds that Act as Enhancers of the Vanilloid Receptor 1 (AID 488979); also: 0% is about no effect
How it was run: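 TRPV1-expressing cells loaded with Fluo-8 calcium dye; compounds added and calcium influx read kinetically for 3 min (agonist phase), then capsaicin at EC20 added and read 2 min more for enhancement. Fluorescence ex 480/em 520 nm.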

[16] = molecular target: Thyrotropin receptor (Homo sapiens) (UniProt P16473); test: qHTS Assay for Antagonists of the Thyroid Stimulating Hormone Receptor (AID 488980); also: series mostly up to about 58 µM; 0% is about no effect
How it was run: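 HEK293 cells transfected with human TSHR, suspended in HEPES-buffered HBSS with 70 uM RO 20-1724, were treated with compounds plus TSH at EC80 (4 nM final). cAMP was measured by competitive HTRF (cryptate anti-cAMP antibody, cAMP-d2 acceptor).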

[17] = molecular target: Thyrotropin-releasing hormone receptor (Homo sapiens) (UniProt P34981); test: qHTS for Small Molecule Agonists and Allosteric Enhancers of Human TRH Receptor: Validation Screen for Agonists (AID 493127;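 active = calcium activation more than 3 SD above the typical response in the agonist read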;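 also: intracellular calcium rise by fluo-8 fluorescence before TRH EC20 addition; 0% is about no effect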); details: TRH receptor agonist cell assay; at 2 µM; active compounds read high
How it was run: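 Compounds are added by online pintool to dye-loaded TRHR cells while fluorescence is recorded every second. A rise in calcium signal during the agonist read marks activation; a later 10 nM TRH addition (EC20) serves the separate enhancer mode.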

[18] = molecular target: Galactokinase (Homo sapiens) (UniProt P51570); test: qHTS Validation Assay for Inhibitors of Human Galactokinase (GALK) (AID 493189); also: 0% is about no effect
How it was run: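 GALK (5 nM) with 35 uM ATP and 100 uM galactose in HEPES pH8.0, MgCl2, NaCl, DTT, BSA; 1 h at room temperature. Residual ATP read by Kinase-Glo Plus luminescence after 10 min.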

[19] = molecular target: Voltage-gated inwardly rectifying potassium channel KCNH2 (Homo sapiens) (UniProt Q12809); test: qHTS Assay for Small Molecule Inhibitors of the Human hERG Channel Activity (AID 588834);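 also: top concentration of the series differs between compounds; % is scaled to controls: 0 for no effect and ±100 for the full control effect; lower thallium flux fluorescence means stronger hERG block; nearly all actives have a fitted effect of over 50% in size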
How it was run: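 In hERG-transduced U2OS cells, dye-loaded for 1 hr at room temperature in dark, test compounds incubated 10 min at 37 °C before thallium stimulation. AC50 values derived by Hill modelling of concentration-response.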

[20] = test system: Zika virus NS2B-NS3 protease; test: Primary screen GU AMC qHTS for Zika virus inhibitors (AID 1347154);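 also: 0% = no-inhibitor control and -100% = no-enzyme control; nearly all actives have a fitted effect of over 70% in size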
How it was run: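 Unlinked Zika NS2B hydrophilic domain/NS3 protease domain noncovalent complex (25 nM final) in 10 mM Tris-HCl pH 8.0, 0.01% Tween 20, with AMC peptide substrate. Fluorescence (ex 340, em 450 nm) change over 15 min, room temperature; percent inhibition fitted to 4-parameter Hill equation.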

[21] = Primary qHTS for small molecule stabilizers of the endoplasmic reticulum resident proteome: Secreted ER Calcium Modulated Protein (SERCaMP) assay (AID 1508630); also: % is scaled to controls: 0 for no effect and ±100 for the full control effect
How it was run: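 The SH-SY5Y reporter protocol was run at 3 concentrations up to 38.3 uM (primary) or 11 concentrations (follow-up): 16 h compound, 100 nM thapsigargin for 4 h, then extracellular luciferase luminescence.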

Chain of RecQ-like DNA helicase BLM (Homo sapiens) (P54132 whole entry, looked up): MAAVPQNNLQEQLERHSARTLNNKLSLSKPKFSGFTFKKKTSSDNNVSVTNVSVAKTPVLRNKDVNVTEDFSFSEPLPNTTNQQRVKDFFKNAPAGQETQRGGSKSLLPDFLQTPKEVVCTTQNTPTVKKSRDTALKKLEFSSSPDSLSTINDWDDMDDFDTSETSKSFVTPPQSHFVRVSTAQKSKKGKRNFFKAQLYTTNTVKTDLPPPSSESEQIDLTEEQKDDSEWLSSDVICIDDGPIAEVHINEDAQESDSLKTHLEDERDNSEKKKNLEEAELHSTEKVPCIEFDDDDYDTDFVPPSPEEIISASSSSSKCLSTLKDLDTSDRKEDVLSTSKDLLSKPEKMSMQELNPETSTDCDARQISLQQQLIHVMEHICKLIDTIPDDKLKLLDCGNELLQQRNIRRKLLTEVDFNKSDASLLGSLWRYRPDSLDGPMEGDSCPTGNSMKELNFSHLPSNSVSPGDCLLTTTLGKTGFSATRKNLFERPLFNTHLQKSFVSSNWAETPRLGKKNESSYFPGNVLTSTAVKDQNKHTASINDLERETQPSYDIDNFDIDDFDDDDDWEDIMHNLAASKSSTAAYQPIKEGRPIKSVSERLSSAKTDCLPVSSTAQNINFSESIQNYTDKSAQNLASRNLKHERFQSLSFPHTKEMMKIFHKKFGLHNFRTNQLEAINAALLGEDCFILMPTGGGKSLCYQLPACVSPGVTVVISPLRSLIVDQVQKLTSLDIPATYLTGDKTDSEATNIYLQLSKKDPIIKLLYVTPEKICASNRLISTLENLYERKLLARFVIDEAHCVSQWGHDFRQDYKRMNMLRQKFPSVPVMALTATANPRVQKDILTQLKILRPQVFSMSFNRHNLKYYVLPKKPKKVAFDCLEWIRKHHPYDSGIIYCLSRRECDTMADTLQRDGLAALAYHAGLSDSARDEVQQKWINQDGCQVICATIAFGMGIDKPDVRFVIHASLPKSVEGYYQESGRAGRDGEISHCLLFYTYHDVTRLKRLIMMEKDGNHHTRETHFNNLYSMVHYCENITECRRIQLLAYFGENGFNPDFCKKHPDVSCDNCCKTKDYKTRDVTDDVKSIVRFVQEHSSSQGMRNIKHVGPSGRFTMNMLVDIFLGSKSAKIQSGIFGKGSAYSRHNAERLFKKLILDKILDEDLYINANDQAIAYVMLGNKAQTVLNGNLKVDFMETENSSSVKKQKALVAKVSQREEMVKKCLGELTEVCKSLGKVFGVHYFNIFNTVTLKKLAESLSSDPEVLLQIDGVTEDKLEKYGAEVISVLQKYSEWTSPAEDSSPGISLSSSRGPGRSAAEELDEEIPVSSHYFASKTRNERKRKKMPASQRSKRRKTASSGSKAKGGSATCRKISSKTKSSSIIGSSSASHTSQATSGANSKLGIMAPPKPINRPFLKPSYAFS
Chain of Thyrotropin receptor (Homo sapiens) (P16473 whole entry, looked up): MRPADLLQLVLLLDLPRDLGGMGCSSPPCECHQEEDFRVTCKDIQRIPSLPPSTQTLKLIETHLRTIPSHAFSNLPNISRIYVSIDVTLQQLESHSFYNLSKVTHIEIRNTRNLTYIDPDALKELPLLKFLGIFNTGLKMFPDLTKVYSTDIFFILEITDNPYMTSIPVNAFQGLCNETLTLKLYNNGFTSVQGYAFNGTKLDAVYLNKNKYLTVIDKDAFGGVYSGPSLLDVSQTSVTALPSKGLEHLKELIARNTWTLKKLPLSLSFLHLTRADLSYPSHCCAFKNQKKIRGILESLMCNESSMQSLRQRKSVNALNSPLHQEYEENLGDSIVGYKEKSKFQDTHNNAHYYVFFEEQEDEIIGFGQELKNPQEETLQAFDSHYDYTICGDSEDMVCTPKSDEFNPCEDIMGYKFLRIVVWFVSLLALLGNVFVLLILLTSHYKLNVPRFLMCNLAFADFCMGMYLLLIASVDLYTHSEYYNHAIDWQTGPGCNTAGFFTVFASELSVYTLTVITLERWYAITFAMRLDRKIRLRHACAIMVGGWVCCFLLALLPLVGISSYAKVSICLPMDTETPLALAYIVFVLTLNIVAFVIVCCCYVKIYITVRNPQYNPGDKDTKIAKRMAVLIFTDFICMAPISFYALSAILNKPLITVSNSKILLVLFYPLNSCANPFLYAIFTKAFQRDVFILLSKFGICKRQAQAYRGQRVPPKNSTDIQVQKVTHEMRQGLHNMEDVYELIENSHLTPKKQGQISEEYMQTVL
Chain of Galactokinase (Homo sapiens) (P51570 whole entry, looked up): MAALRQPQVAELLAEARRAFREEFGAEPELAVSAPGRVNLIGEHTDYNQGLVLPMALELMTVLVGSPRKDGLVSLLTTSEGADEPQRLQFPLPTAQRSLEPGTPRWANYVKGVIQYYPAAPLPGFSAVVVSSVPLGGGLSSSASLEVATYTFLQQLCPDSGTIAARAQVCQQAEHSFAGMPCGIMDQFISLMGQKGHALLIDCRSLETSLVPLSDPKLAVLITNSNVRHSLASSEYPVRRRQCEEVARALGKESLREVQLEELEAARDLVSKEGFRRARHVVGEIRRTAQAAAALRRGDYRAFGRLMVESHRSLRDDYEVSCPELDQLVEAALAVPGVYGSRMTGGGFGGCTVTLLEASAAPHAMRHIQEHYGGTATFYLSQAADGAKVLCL
Chain of Thyrotropin-releasing hormone receptor (Homo sapiens) (P34981 whole entry, looked up): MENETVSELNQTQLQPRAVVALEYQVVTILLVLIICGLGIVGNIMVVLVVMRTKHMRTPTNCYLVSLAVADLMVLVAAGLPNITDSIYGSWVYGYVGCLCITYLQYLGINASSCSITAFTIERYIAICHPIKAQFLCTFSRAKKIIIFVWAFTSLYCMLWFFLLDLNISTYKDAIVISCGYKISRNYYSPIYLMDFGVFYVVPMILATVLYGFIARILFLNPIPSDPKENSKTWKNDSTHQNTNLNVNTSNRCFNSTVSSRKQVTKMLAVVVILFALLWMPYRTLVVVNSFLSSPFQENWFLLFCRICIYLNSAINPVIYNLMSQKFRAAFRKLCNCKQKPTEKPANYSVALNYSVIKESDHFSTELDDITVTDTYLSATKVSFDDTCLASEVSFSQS
Chain of Transient receptor potential cation channel subfamily V member 1 (Homo sapiens) (Q8NER1 whole entry, looked up): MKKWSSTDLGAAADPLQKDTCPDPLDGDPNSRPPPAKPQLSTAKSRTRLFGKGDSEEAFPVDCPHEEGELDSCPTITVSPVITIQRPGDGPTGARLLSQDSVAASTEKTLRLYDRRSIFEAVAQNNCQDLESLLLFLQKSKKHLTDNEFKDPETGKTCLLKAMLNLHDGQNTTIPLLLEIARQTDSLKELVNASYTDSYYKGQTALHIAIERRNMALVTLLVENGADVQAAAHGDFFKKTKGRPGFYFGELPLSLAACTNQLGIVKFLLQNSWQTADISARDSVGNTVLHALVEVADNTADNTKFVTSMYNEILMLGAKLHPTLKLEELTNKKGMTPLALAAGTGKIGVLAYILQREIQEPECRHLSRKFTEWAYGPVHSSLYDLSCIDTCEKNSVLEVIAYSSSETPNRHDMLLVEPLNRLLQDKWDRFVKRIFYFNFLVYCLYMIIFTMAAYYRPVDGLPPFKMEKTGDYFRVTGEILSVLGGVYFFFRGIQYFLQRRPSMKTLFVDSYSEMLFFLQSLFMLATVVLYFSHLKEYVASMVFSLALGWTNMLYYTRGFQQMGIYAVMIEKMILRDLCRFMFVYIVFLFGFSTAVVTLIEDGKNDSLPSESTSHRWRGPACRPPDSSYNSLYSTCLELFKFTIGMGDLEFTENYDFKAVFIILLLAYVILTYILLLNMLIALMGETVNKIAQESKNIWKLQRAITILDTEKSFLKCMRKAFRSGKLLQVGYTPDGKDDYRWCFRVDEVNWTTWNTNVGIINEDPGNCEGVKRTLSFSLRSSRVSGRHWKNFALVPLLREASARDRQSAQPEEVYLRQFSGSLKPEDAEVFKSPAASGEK
Chain of M-phase phosphoprotein 8 (Homo sapiens) (Q99549 whole entry, looked up): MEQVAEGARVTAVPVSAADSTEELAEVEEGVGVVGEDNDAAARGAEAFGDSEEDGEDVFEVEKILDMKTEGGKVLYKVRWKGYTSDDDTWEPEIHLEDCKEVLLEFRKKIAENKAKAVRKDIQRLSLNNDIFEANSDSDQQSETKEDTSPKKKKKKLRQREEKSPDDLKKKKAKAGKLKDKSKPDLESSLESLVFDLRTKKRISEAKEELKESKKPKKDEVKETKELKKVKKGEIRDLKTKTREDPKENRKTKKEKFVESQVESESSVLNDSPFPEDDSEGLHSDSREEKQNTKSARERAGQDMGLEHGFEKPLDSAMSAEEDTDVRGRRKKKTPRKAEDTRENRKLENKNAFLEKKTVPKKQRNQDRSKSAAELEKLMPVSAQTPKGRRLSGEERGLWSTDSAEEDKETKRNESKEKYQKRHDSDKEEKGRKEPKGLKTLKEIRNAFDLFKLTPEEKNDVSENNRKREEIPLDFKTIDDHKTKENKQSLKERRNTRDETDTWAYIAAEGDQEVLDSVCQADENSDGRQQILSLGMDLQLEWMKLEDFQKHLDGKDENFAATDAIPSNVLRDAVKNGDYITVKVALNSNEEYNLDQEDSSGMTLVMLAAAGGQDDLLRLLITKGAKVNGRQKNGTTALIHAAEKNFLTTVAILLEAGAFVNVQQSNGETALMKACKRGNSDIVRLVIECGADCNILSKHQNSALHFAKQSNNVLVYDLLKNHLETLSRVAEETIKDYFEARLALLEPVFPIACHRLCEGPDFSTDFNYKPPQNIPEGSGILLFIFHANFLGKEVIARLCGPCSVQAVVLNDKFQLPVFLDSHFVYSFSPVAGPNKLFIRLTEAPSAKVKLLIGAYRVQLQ
Chain of Ferritin light chain (Equus caballus) (P02791 2-175 limits assumed): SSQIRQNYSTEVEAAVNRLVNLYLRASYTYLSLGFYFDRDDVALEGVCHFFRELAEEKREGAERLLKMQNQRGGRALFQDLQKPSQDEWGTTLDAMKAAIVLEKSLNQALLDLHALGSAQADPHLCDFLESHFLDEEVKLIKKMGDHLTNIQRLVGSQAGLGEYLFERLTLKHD

COc1cc(CCN)ccc1O
inactive: Potency [1] | Potency [2] | Potency [3] | Potency [4] | Potency [5] | outcome [6] | outcome [7] | Potency [8] | Potency [9] | Potency [10] | Potency [11] | Potency [12] | Potency [13] | Potency [14] | outcome [15] | outcome [16] | activation [17] -0.312% | outcome [18] | Potency [19] | Potency [20] | Potency [21]
